# From PubChem
# TAG inh: inhibitors of triacylglycerol accumulation, primary screen, cell-based, uHTS, fluorescence, H9c2 | H9c2 cells, Nile Red lipid (TAG) fluorescence; cells loaded with 200 µM oleic acid | inhibition, % at 12.5 µM | 230,000 tested, 0.66% active | AID 651582, 2012;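 active = pattern-corrected inhibition of lipid staining of at least 50% with the nuclear-stain viability signal not falling by more than 50%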;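 also: 0% = DMSO wells and 100% = triacsin C control wells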
# PfGluPho inh: PfG6PD enzyme inhibitors, primary screen, biochemical, fluorescence intensity, uHTS | inhibition, % at 20 µM | 350,000 tested, 0.78% active | PfGluPho enzyme, NADPH resazurin-diaphorase fluorescence | AID 504690, 2011 | glucose-6-phosphate dehydrogenase-6-phosphogluconolactonase (Plasmodium falciparum 3D7);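 active = inhibition reaching at least a set limit at 20 µM in the primary screen, cut at about 59% in these data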;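 also: 0% = DMSO wells with substrate and 100% = DMSO wells lacking glucose-6-phosphate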
# Cardio protect: cardioprotection against H2O2-induced cell death, primary screen, uHTS, H9c2 cells, ATPLite luminescence. H9c2 cardiomyocytes, H2O2 injury protection, 2 h. protection from H2O2 cell death, % at 20 µM. 360,000 tested, 0.63% active. AID 588492, 2011;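 active = compounds giving at least 50% protection of heart cells from peroxide-induced death in the single-dose screen, raw or plate-pattern-corrected value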;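 also: 0% = DMSO wells with peroxide and 100% = DMSO wells without peroxide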
# NadD inh: inhibitors of S. aureus NadD, primary screen, biochemical, colorimetric, uHTS; 360,000 tested, 0.78% active; purified NadD enzyme, colorimetric absorbance read-out; inhibition, % at 20 µM; Nicotinate-nucleotide adenylyltransferase NadD (Staphylococcus aureus N315); in the data active = inhibition above about 26%
# APOBEC3A inh: APOBEC3A ssDNA deaminase inhibitors, primary screen, selectivity assay for APOBEC3G inhibitor project, biochemical, FAM/TAMRA oligo cleavage fluorescence | DNA dC->dU-editing enzyme APOBEC-3A (Homo sapiens), P31941 | recombinant A3A, FAM/TAMRA ssDNA deamination fluorescence | inhibition, % at 20 µM | 330,000 tested, 0.41% active;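 active = at least 40% inhibition at 20 µM here, with at most 30% in a related deaminase screen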;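 also: plate controls were A3A with DMSO for no effect and wells lacking A3A enzyme for full effect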
# A3G deaminase: APOBEC3G DNA deaminase inhibitors, primary screen, biochemical, fluorescence, single-stranded DNA substrate, uHTS; recombinant A3G, ssDNA deamination FAM/TAMRA fluorescence; inhibition, % at 20 µM; 330,000 tested, 0.28% active; AID 493012, 2011;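 active = inhibition of at least 40% at 20 µM, with no more than 30% in the related APOBEC3A deaminase screen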;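 also: plate controls were DMSO wells with A3G for no effect and wells lacking A3G enzyme for full effect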
# Target sequence (Q9HC16 whole entry, looked up): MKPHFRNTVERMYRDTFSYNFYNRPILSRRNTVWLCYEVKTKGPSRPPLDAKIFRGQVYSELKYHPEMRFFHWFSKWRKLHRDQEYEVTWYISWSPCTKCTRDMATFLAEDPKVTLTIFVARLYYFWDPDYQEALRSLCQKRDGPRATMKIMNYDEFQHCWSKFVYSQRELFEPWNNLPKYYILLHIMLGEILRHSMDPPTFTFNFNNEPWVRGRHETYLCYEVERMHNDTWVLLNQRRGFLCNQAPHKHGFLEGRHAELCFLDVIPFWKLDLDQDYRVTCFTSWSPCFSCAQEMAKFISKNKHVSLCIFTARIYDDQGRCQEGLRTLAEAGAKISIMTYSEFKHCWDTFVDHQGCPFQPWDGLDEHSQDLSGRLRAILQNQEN
# APOBEC3A confirm: APOBEC3A deaminase inhibitors, retest, confirmation, selectivity assay for APOBEC3G inhibitor project, biochemical, single concentration, fluorescence readout; 1,400 tested, 63% active; inhibition, % at 20 µM; shares compounds with APOBEC3A inh; recombinant A3A, ssDNA deaminase UDG fluorescence assay;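 active = inhibition reaching a set limit, 80% of the first screen's cutoff, at 20 µM in any replicate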;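 also: plate controls were DMSO wells with A3A for no effect and wells lacking A3A enzyme for full effect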
# UDG A3A counter: E. coli UDG inhibitors, confirmation, counter-screen for APOBEC3A inhibitor project, biochemical, single concentration, fluorescence, FAM/TAMRA oligo; inhibition, % at 20 µM; shares compounds with APOBEC3A inh; 1,000 tested, under 10 active; UDG counterscreen, FAM/TAMRA uracil oligo fluorescence; call rule not given here
# An asterisk follows results filed as active; / = not tested or not shown. Sampled rows, rich in hits. Any-hit rate of the full collection: about 2.9%.
SMILES,TAG inh,PfGluPho inh,Cardio protect,NadD inh,APOBEC3A inh,A3G deaminase,APOBEC3A confirm,UDG A3A counter
CC(=O)OCC[n+]1c(C)n(-c2ccccc2)c2ccc(Cl)cc21,-8.5,14.2,2.0,23.4,41.6*,11.4,84.5*,-2.7
COc1ccc(NC(=O)/C(C#N)=C/c2ccc(Br)o2)cc1,/,-2.8,11.3,-1.8,67.2*,27.4,58.2*,/
CC(=O)Nc1ccc(-c2ccnc3c2CC(C)(C(=O)NCCc2ccccc2)O3)cc1 (stereo not drawn),11.0,/,6.8,-5.8,/,/,/,/
Cc1ccc(C(C(=O)NCc2ccc(F)cc2)N(Cc2ccco2)C(=O)c2snc(C(N)=O)c2N)o1 (stereo not drawn),/,13.6,39.5,0.6,-3.6,-12.1,/,/
Cc1ccc(OCC(=O)Nc2ccc(S(=O)(=O)N(C)C3CCN(C)CC3)cc2)c(C)c1,2.0,14.5,3.8,-7.3,43.1*,15.8,55.0*,-2.7
CC(C)(C)OC(=O)N1CCC(C(=O)NCC2CCCO2)CC1 (stereo not drawn),/,0.0,0.0,-1.9,-2.3,-8.5,/,/
CC1CCC/C(=N/NC(=O)c2ccccc2-n2cccc2)C1 (stereo not drawn),/,-1.1,2.6,-1.4,53.3*,16.3,12.7*,-2.8
O=C(N/N=C/c1ccncc1)c1cccs1,/,0.4,9.0,-7.3,-1.3,-4.5,/,/
CCNC(=O)Cn1cc(C#N)c2ccccc21,22.6,-14.9,7.5,-2.1,53.5*,19.6,11.1,/
O=C(Oc1ccc2c(c1)OCO2)c1cc2c(s1)CCC2,3.4,13.0,-29.6,24.2,62.4*,28.9,79.5*,/
CCn1c(C)[n+](CC)c2ccc(S(=O)(=O)NC)cc21,16.0,8.9,10.5,5.6,76.1*,21.0,48.8*,-1.8
Cc1ccc(CNC(=O)CCSCc2cccc(F)c2)cc1,/,-1.8,1.2,-6.8,-0.5,1.0,/,/
S=C(NC1CCCCC1)N1CCN(Cc2ccccc2Cl)CC1,9.6,13.1,-10.7,-6.5,-1.7,-7.1,/,/
COCCN(C(=O)CSc1nnc(-c2ccncc2)n1C)c1c(N)n(CC(C)C)c(=O)[nH]c1=O,11.7,-11.8,0.6,2.0,/,/,/,/
COc1ccccc1C(=O)COC(=O)Cn1[nH]c(=O)c2ccccc2c1=O,6.9,-9.5,52.6*,-2.9,-1.0,-8.2,/,/
COc1ccccc1/C=C/C1=NC(=C\C=C/c2ccccc2)/C(=O)O1,/,9.1,4.2,19.4,8.3,-2.2,/,/
c1ccc(-c2cnnc(-c3ccccn3)n2)cc1,/,0.8,-2.2,0.7,-1.0,4.3,/,/
CCc1nn(CCCC(=O)N2CCC(C)CC2)c(=O)c2cc3occc3n12,/,0.8,-3.1,-1.4,40.2*,-1.9,-6.9,-1.2
CCOC(=O)NC(=O)CN1C(=O)NC(C)(c2ccccc2)C1=O (stereo not drawn),/,8.3,1.9,0.0,71.8*,-8.7,-6.7,-0.5
O=C(N/N=C/c1ccc(-c2ccccc2C(=O)O)o1)c1cccs1,-0.7,-12.9,4.6,5.0,45.9*,19.7,37.8*,-3.4
CCOc1ccc(Cc2n[nH]c(=S)n2N)cc1,/,24.5,-2.0,5.5,-3.8,29.0,/,/
Cc1cccc(-c2ccc3c(c2)C2CC3CCN2)c1 (stereo not drawn),22.6,14.1,-15.1,9.2,/,/,/,/
